KDM5B inhibitor: inhibitors of human KDM5B histone demethylase; Q9UGL1; KDM5B demethylase, FDH-coupled NADH fluorescence (FDH is formaldehyde dehydrogenase); Potency, µM (top dose mostly 57.7 µM), hits mostly inhibitors; 220,000 tested, 2.6% active; active means well fitted inhibition curve with a large enough effect; further: 0% is about no effect; nearly all actives have a fitted effect of over 70% in size
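qHTS format, multiple compound concentrations. Buffer 50 mM HEPES pH 7.5/0.01% Tween-20; 200 nM KDM5BΔAP final; 10 min compound preincubation; substrate-mix levels 12.5 µM peptide, 25 µM α-KG, 0.25 mM NAD⁺; 30 min RT; ΔRFU.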
Active calls of the source: *; i = inactive. The full list was thinned out, with hits kept by preference. Potency means the concentration at half of the fitted maximal effect.

SMILES	KDM5B inhibitor
CC12CN3CC(C)(CN(C1)C31C3CC4CC(C3)CC1C4)C2=O (stereo not given)	i
CC(C)(CNC(=O)C1(c2ccccc2)CC1)C(N)=O	i
Cc1ccccc1-c1noc(-c2cc3c(COC(=O)C(C)C)cnc(C)c3oc2=O)n1	i
O=C(CSc1nc2cc(Cl)ccc2s1)NC1CC1	i
COc1ccc(CNc2cc3c(cn2)CN(Cc2ccccc2)CCN3)cc1OC	i
O=C(NC1CCN(Cc2ccccc2)CC1)C1CCc2ncc(-c3ccsc3)n2C1 (stereo not given)	i
Cc1ccc(S(=O)(=O)Nc2nc3ccccc3nc2Nc2ccc(C)c(F)c2)cc1	i
Cc1[nH]c2ccccc2c1C(=O)C(C)Cl (stereo not given)	i
CCOC(=O)c1[nH]c(C)c(CNCCc2ccc(OC)c(OC)c2)c1C	i
COc1ccccc1-c1nc2nccc(-c3ccncc3)n2n1	i
CCn1ccc(C(=O)NCc2cccnc2N(C)CCc2ccccn2)n1	28µM*
C=CCNC(=O)c1ccc(N2CC3CC(C2)[C@H]2CCCC(=O)N2C3)nc1 (stereo not given in full)	25µM*
COCCNC(=O)c1cc(C2CC2)nc2onc(C3CCNC3)c12 (stereo not given)	79µM*
COc1ccccc1CC(=O)N1CCCc2ncc(C(=O)NCCc3ccccc3)cc21	i
COc1cc(N2C[C@H]3OC(=O)N(Cc4ccccc4OC)[C@H]3C2)ncn1	i
CN(Cc1ccco1)C(=O)c1ccc(-c2ccc(N3CCCCCC3)nc2)cc1	28µM*
CC(C)NC(=O)CSCc1coc(-c2ccc(Cl)cc2)n1	i
O=C(O)CCC(=O)N1N=C(c2ccco2)CC1c1ccc2nccnc2c1 (stereo not given)	i
COc1ccccc1C(=O)NCc1nnc2cc(-c3nc(C4CC4)no3)ccn12	28µM*
CC1(C)N=C(c2ccc(Br)cc2)C(=S)N1	i
N#C/C(=C\c1cn(Cc2ccc(F)cc2)c2ccccc12)C(N)=O	i
CC(=O)c1c(C)[nH]c(C(=O)C(C)Sc2ccccc2Cl)c1C (stereo not given)	i
COc1ccc(CN2CCCC23Cc2ccccc2CNC3=O)c(O)c1 (stereo not given)	i
CC(C)(C)NC(=O)C1CCN(S(=O)(=O)Cc2ccccc2)CC1	i
CCCCNC(=O)Cn1c(=O)cc(C)c2c(C)nn(-c3ccc(CC)cc3)c21	i
SMILES	KDM5B inhibitor
CCCOC(=O)c1ccc(Nc2nc3ccccc3nc2NS(=O)(=O)c2ccc(OC)cc2)cc1	i
CCOC(=O)C1=C(CN2CCN(Cc3ccccc3)CC2)NC(=O)NC1c1ccccc1 (stereo not given)	i
O=C1CC(c2ccccc2F)c2c(n3c(nc4ccccc43)[nH]c2=O)N1 (stereo not given)	i
CC1(C)CC(=O)c2cc(C#N)c(SCc3cc4c(cc3Cl)OCO4)nc2C1	i
O=C1Cc2c(-c3cccc4ccccc34)n[nH]c2CN1CCc1ccncc1	i
O=C1N(Cc2cccc(F)c2F)CCCC12CCN(c1nc3ccccc3o1)C2 (stereo not given)	i
Cc1ccc(NC(=O)C2CCCN(S(=O)(=O)c3ccc4[nH]c(=O)oc4c3)C2)cc1N(C)C (stereo not given)	i
COc1ccc(NC(=O)N[C@H]2CO[C@H]3[C@@H]2OC[C@@H]3n2nnnc2Oc2ccccc2)cc1	i
CN(C)S(=O)(=O)N1CCCC(c2nc(-c3cccnc3)no2)CCNC(=O)CC1 (stereo not given)	i
Cc1[nH]ccc(=O)c1OCC(=O)Nc1ccc(Cl)c(Cl)c1	i
N#Cc1cccc(-c2ncc3c(n2)OCCN(Cc2ccc(F)cc2F)C3=O)c1	i
CCNc1c(NC(=O)Nc2ccc(F)cc2)c(=O)oc2ccccc12	i
O=C(Cc1cccnc1)N1CCc2c(nc3cc(-c4ccccc4)[nH]n3c2=O)C1	28µM*
CCc1ccc(CNc2ncncc2-c2nc(-c3ccccc3)no2)cc1	28µM*
COc1ccc(CNCC(=O)O)cc1	i
COc1ccc(CC(=O)NCc2nnc3ccccn23)c(OC)c1	i
O=C(NCc1nnc2n1C(C(=O)O)CC2)c1ccccc1 (stereo not given)	100µM*
O=C(NCc1ccco1)C1CC(c2ccccc2)CN(C(=O)C2CCCC2)C1 (stereo not given)	i
Cc1cnc(C(=O)NCC2Cn3cccc3C(=O)N2C)cn1 (stereo not given)	i
COc1ccccc1CC(=O)N1CCCc2ncc(C(=O)N3CCC(OC)CC3)cc21	i
COCCN(C)C(=O)c1ccc2c(c1)NC(C)(COc1cccnc1)CO2 (stereo not given)	i
CC(C)c1nccn1CCCNC(=O)c1ccc(-c2ccc(F)cc2)nc1	i
Cn1nccc1-c1ncc2c(n1)OCCN(Cc1ccccc1)C2=O	i
CC(=O)Nc1ccc(NC(=O)C2CCN(c3cnccn3)CC2)cc1	i
CCCCN1CCN(C(=O)c2cc(NC(=O)C3CCC3)cc3nc(C)ccc23)CC1	32µM*
SMILES	KDM5B inhibitor
C[C@]1(CO)C2CC[C@@H](O)[C@@H](CC(=O)N3CCOCC3)[C@]2(C)CC[C@H]1OC(=O)Nc1ccccc1 (stereo not given in full)	i
COc1ccc(/C=C(/C#N)C(=O)C(C)C)cc1O	i
NC1=NC(c2c[nH]c3ccc(F)cc23)n2c(nc3ccccc32)N1 (stereo not given)	i
COc1ccc(CN(C)c2ccc(-c3nc(-c4ccccc4)no3)cc2[N+](=O)[O-])cc1	i
CN(C)c1cccc(Oc2nnnn2[C@H]2CO[C@H]3[C@@H]2OC[C@@H]3NC(=O)Nc2ccc(Oc3ccccc3)cc2)c1	i
N#Cc1ccc(CN2CCC3(COc4ccccc4C(=O)N3)C2)cc1 (stereo not given)	40µM*
Cc1ccc(S(=O)(=O)n2ccn(C(=O)CC3CCCCC3)c2=O)cc1	i
COc1cc(C(=O)NC2CCN(c3cc(-c4ccccc4)[nH]n3)CC2)cc(OC)c1OC	i
O=C(Cn1ccc(=O)[nH]c1=O)Nc1cccc2cccnc12	i
N#Cc1ccc(F)c(CSc2nnc(NCc3ccccc3)s2)c1	i
O=C(c1ccc2c(c1)OCO2)N1CCn2c(nnc2C2CCCNC2)C1 (stereo not given)	i
CC(NC(=O)C1CCCCC1)c1ccc(NC(=O)C2CC2)cc1 (stereo not given)	i
O=C1OC(C(=O)Nc2cccc3ncccc23)Cc2ccccc21 (stereo not given)	i
COc1ccccc1-c1cc(NCc2ccncc2)c2onc(C)c2n1	28µM*
O=C(NCCN1CCN(C(=O)c2ccc(F)cc2)CC1)c1ccc(F)cc1	i
Cn1nccc1C(=O)N1CC(COc2ccccc2)C2(C1)CN(c1ccccc1)C2 (stereo not given)	i
Cc1ccc(C(=O)N[C@@H]2CN(c3ccncn3)C[C@H]2CN(C)C)s1	i
COc1ccc(-c2ccnc(N[C@H]3CO[C@H]4[C@@H]3OC[C@@H]4NS(=O)(=O)c3ccc(C)cc3)n2)cc1	i
COc1ccc(Cl)cc1-c1ncc2c(n1)OCCN(Cc1ccc(F)cc1F)C2=O	35µM*
COc1cccc(-c2ncc3c(n2)OCCN(c2ccccc2)C3=O)c1	28µM*
O=C(Nc1cccc(CNCc2ccccn2)c1)c1cccc(F)c1	i
CC1=C[C@@H](CN2CCN(c3ccccn3)CC2)[C@H](C(C)C)C[C@H]1Cc1nnc(-c2ccccc2)o1	28µM*
Cn1cc(CC(=O)N2CCCc3ncc(C(=O)Nc4cccc(C(F)(F)F)c4)cc32)c2ccccc21	22µM*
COC(=O)CNC(=O)Cn1ccc2ccc(Cl)cc21	i
Cn1cncc1CNC(=O)c1nc(-c2cccc(N3CCOCC3)c2)cc2c1ccn2C	i
COC(=O)CSc1nc2c(c(=O)[nH]c(=O)n2C)n1Cc1ccccc1	i
O=C(c1ccc(N2CC3CC(C2)[C@H]2CCCC(=O)N2C3)nc1)N1CCc2ccccc21 (stereo not given in full)	i
CC(=O)c1csc(NC(=O)c2nn(C(C)C)c(=O)c3ccccc23)n1	i
Cc1ccc(C)c(NC(=O)CCc2ncc(-c3c(F)cccc3F)o2)c1	i

High-throughput results as filed in PubChem.
